# Only some compounds are listed: those with a hit (about 1.4% of all), similar ones and a draw of the others.
# p-CIP stab down – lowers stability of the mouse p/CIP coactivator protein | Q05BA5 | F442A p/CIP-EGFP cells, EGFP fluorescence, 16 h | decrease of EGFP signal, % at 10 µM | 290,000 tested, 0.01% active | AID 1984;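 active = EGFP signal decrease of at least 30% at 10 µM or well 3 SD below plate mean, unless failing retest; inactive = the rest, including hits failing retest or dose response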
# HTR5A inv ag – counter-screen for OPRM1-OPRD1 inverse agonists: human HTR5A inverse agonism. P47898. HTR5A cell line, luminescence. inhibition, % at 9.3 µM. 340,000 tested, 0.083% active. AID 504634; in the data active = inhibition mostly above about 23%, no sharp cut-off; inactive = mostly below about 18%;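 note: 0% = cells with DMSO and 100% = no-cell wells with DMSO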
# Target sequence (P47898 whole entry, looked up): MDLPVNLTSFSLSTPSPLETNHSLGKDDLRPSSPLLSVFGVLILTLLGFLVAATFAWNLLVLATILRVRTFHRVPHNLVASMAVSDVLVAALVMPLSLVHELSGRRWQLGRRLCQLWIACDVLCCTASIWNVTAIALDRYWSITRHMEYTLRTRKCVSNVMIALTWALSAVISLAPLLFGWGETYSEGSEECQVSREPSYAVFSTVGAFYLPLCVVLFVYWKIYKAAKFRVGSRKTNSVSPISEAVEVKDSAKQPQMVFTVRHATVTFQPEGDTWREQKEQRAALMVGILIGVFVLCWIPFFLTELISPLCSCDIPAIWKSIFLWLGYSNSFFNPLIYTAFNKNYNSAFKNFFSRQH
# MIN6 prolif – MIN6 beta-cell proliferation induction. MIN6 cells proliferation, ATPlite luminescence, 48 h; cells starved in 0.2% serum; 100% = growth in 10% serum. proliferation, % at 10 µM. 330,000 tested, 0.29% active;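 active = compounds whose signal lies at least 3.5 SD above the mean of all wells on their plate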;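 note: 0% = DMSO-treated cells in low-serum medium and 100% = 10% serum control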
# HTR5A ag – activates human HTR5A in OPRM1-OPRD1 agonist counter-screen; P47898; HTR5A agonist assay, luminescence, cell-based; activation, % at 9.3 µM; 340,000 tested, 0.61% active; in the data active = activation mostly above about 9.5%, no sharp cut-off; inactive = mostly below about 7.6%;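 note: 0% = cells with vehicle only and 100% = reference agonist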
# OPRM1-OPRD1 ag – agonists of human mu-delta opioid receptor heterodimerization; P35372+P41143; cells, OPRM1-OPRD1 heterodimerization, luminescence; activation, % at 9.3 µM; 340,000 tested, 0.3% active; AID 504326;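 note: 0% = vehicle-treated cells and 100% = reference agonist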
# MOR-DOR inv ag – inverse agonists of human mu-delta opioid receptor heterodimerization; 340,000 tested, 0.21% active; cell-based MOR-DOR heterodimer luminescence, inverse agonism; inhibition, % at 9.3 µM; AID 504357; in the data active = inhibition above about 22%, passing the limit was not always enough;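 note: 0% = cells with DMSO and 100% = wells without cells with DMSO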
# MOR-DOR ag conf – confirmation of human OPRM1-OPRD1 heterodimerization agonists | shares compounds with OPRM1-OPRD1 ag | cells, MOR-DOR heterodimerization, luminescence complementation | activation, % at 9.3 µM | 830 tested, 45% active;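 note: 0% = vehicle-treated cells and 100% = reference agonist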
# HTR5A ag counter – activates human HTR5A in OPRM1-OPRD1 agonist counter-screen; 830 tested, 8% active; activation, % at 9.3 µM; shares compounds with OPRM1-OPRD1 ag; HTR5A agonist counterscreen, cell luminescence; in the data active = activation above about 17%;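 note: 0% = vehicle-treated cells and 100% = reference agonist response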
# The depositor's hits bear a star; i = inactive; · = not tested or not shown. Cut-off read from the data, not from the text of the source, unless noted: active = activation above about 18%; inactive = the rest.
SMILES,p-CIP stab down,HTR5A inv ag,MIN6 prolif,HTR5A ag,OPRM1-OPRD1 ag,MOR-DOR inv ag,MOR-DOR ag conf,HTR5A ag counter
CN1CCN(c2ccc(NC(=O)c3ccc(-c4ccc(Br)cc4)o3)cc2)CC1,4,-47,-6,17*,345*,i,36*,4
CN(C)C(CNC(=S)Nc1ccc(F)cc1)c1cccnc1 (stereo unspecified),-12,9,-1,2,112*,i,-2,-3
O=C(COc1ccc(/C=N/NC(=O)c2cc3ccccc3o2)cc1Cl)Nc1ccccc1,3,-27,-4,9,41*,-237,3,-4
COc1ccc(S(=O)(=O)N2CCN(CC(=O)Nc3sccc3C(N)=O)CC2)cc1OC,·,4,3,-2,1,-3,·,·
Cc1ccc(S(=O)(=O)c2ccsc2NC(=O)c2ccccc2)cc1,·,4,·,-1,-2,7,·,·
Cc1noc(C)c1COc1ccc(C(=O)OCC(=O)N2CC3(C)CC2CC(C)(C)C3)cc1 (stereo unspecified),-7,-31,-2,-1,0,-2,·,·
CCN(CC(=O)NCc1cccs1)C(=O)c1ccc(S(=O)(=O)Nc2ccccc2Cl)cc1,·,-14,6,6,-3,12,·,·
COCCNC(=O)C(c1cccs1)N(C(=O)Cn1nnc2ccccc21)c1ccccc1 (stereo unspecified),8,4,-2,-3,-2,11,·,·
COc1ccc(NC(=O)N2CCN(c3nc4ccccc4n3C(C)C)CC2)cc1,5,12,5,-4,-1,4,·,·
CCN1CCN(c2c(S(=O)(=O)c3ccc(C)c(C)c3)cnc3ccc(F)cc23)CC1,-3,8,2,-3,53*,-314,12,-3
Cc1ccsc1C(=O)OCC(=O)N1CC(C)CC(C)C1 (stereo unspecified),·,0,-1,0,-1,7,·,·
CC(C)=CCN1CCN(CCC2=C(C)CCCC2(C)C)CC1CCO (stereo unspecified),-12,0,-3,3,24*,-170,0,1
COc1ccccc1C(=O)COC(=O)c1cc([N+](=O)[O-])ccc1N1CCOCC1,·,-16,10,2,-1,7,·,·
COc1cccc(C2N=C(c3ccccc3C)NO2)c1OC (stereo unspecified),-8,0,-3,0,3,-20,·,·
COc1ccc(CCNC(=O)C2C3CCC(C3)C2C(=O)O)cc1OC (stereo unspecified),-10,2,-5,-2,-3,15,·,·
COc1cccc(-c2nc(NCc3ccco3)c3ccccc3n2)c1O,-5,-12,0,8,26*,-128,10,24*
COc1cc2c(cc1NC(=O)C(C)Sc1ccc(NC(C)=O)cc1)oc1ccccc12 (stereo unspecified),0,-8,0,2,20*,-114,0,-1
CC(C)Cn1cnc2c(SCc3ccccc3)nc(N)nc21,·,6,·,-1,-1,7,·,·
Cn1c(-c2c(N)n(CCc3ccccc3)c3nc4ccccc4nc23)nc2ccccc21,-8,-14,-5,4,250*,i,235*,6
Cc1cccc(NC(=S)NC(=O)CCc2ccccc2)c1,-4,0,-5,0,18*,-98,352*,-1
CCCn1ncc(CN2CCC(n3nccc3NC(=O)CCc3ccccc3)CC2)c1C,4,4,0,-1,223*,i,13,5
CCN1CCN(C(=O)C(C)Sc2nc3nc(C)cc(C)n3n2)CC1 (stereo unspecified),·,-12,-2,3,-2,11,·,·
O=C(c1sc2ccccc2c1Cl)N(Cc1ccco1)C1CCS(=O)(=O)C1 (stereo unspecified),-8,-26,1,0,53*,-283,54*,0
CCN(Cc1ccccc1)S(=O)(=O)c1ccc(C(=O)N(CCCN(C)C)c2nc3c(C)c(C)ccc3s2)cc1,·,-16,-7,6,31*,-172,41*,1
CC(NCCC1(Cc2ccccc2Cl)CCOC(C)(C)C1)c1cccs1 (stereo unspecified),16,-13,-3,-2,45*,-227,6,2
CCOC(=O)CNc1nc(Cl)nc(Nc2ccc(Cl)cc2)n1,-5,-15,0,6,0,-1,·,·
